Data: PubChem BioAssay (NCI)
Compounds without any hit were thinned out: in the full panel of roughly 79,000, 15% have a hit. Calls of active or inactive are those of the source. Rule as the data show it: active = growth inhibition above about 70%; inactive = the rest.

Experiment: NCI Yeast Anticancer Drug Screen. Data for the mlh1 rad18 strain (AID 175)
Settings: S. cerevisiae mlh1 rad18 strain growth inhibition; at 5.0 µM (retest, dose inferred, filed as 0.5); stronger effect = higher value
Method in brief: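 Steps: expose repair-defective yeast to compound; measure growth; express inhibition against vehicle-treated controls.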
With `CCOP(=O)(OCC)C(Cc1ccccc1)N=C(c1ccccc1)c1ccccc1` (centres undefined) the growth inhibition was -18% (inactive). With `CCc1ncnc2cc(OCC3CO3)c(OC)cc12` (centres undefined) the growth inhibition was 90% (active). In the case of `CCOC(=O)[C@H]1Nc2ccccc2C2c3ccccc3CC21` (some centres undefined), the growth inhibition was 8% (inactive). In the case of `O=CNc1ccc2c(c1)C(=O)c1ccccc1-2`, the growth inhibition was 4% (inactive). For `CCOc1ccc2c(c1)c(CC(=O)O)cn2C`, the growth inhibition was -81% (inactive). In the case of `OC1CSCCCSCCSCCCSC1`, the growth inhibition was -22% (inactive). With `N#Cc1c(N)[nH]c2ccc(Sc3ccccc3)cc12` the growth inhibition was 19% (inactive). For `Cc1ccc(-c2ccc(Nc3c4ccccc4nc4ccccc34)cc2)cn1`, the growth inhibition was 16% (inactive). In the case of `c1ccc2c(c1)NC(NC1Nc3ccccc3N1)N2`, the growth inhibition was 25% (inactive). For `OC(COc1cccc2ccccc12)CN1CCOCC1` (centres undefined), the growth inhibition was 37% (inactive). For `CCC/C(Cl)=N\OC(=O)Nc1ccc(Br)cc1`, the growth inhibition was 61% (inactive). For `COc1ccc(/C=C2\SC(=S)N(/C=C/c3nc4ccccc4[nH]c3=O)C2=O)cc1OC`, the growth inhibition was -11% (inactive). With `O=C(NNc1ccnc2cc(Cl)ccc12)/C(=C\c1ccccc1Cl)NC(=O)c1ccccc1` the growth inhibition was -13% (inactive). With `CSC1=NNC(SC)=NN1` the growth inhibition was 44% (inactive). For `Cc1c(C2=C(Br)C(=O)N(C)C2=O)c(=O)n(C)c(=O)n1C`, the growth inhibition was 4% (inactive). For `NCCNc1ccc(NCCN)c2c1C(=O)c1c(O)ccc(O)c1C2=O`, the growth inhibition was 14% (inactive). With `Cn1c(=O)c(-c2ccccc2)c(N=[N+]=[N-])c2ccccc21` the growth inhibition was -4% (inactive). With `CCCCCCCCCCCCCCCCCCOCC(O)COP(=O)(O)OCC1OC(n2cc(F)c(=O)[nH]c2=O)CC1O` (centres undefined) the growth inhibition was 24% (inactive). With `CCS(=O)(=O)c1ccc(/C=C/C=N/NC(=S)NCC(C)C)cc1` the growth inhibition was 8% (inactive). With `CCC(=O)Oc1c(Cl)cc(Cl)c2ccccc12` the growth inhibition was -10% (inactive). With `COc1cc2c3c(cccc3c1)C(=O)N(CCN(C)C)C2=O` the growth inhibition was 42% (inactive). In the case of `CN(C)c1ccc(C(C#N)=C(C#N)C#N)cc1`, the growth inhibition was -108% (inactive). For `O=C(CCCN1CCC2(CC1)CC(=O)N(N1CCCCCC1)C2=O)c1ccc(F)cc1`, the growth inhibition was 25% (inactive). In the case of `O=C1C2C(C(=O)N1c1ccc(OCc3ccccc3)cc1)C1c3ccccc3C2C2CCCCN21` (centres undefined), the growth inhibition was -6% (inactive). With `CCN(CC)CCC(=O)c1ccc(Oc2ccc(F)cc2)cc1` the growth inhibition was 65% (inactive). With `O=Nc1c(NO)ccc2nn(-c3ccccc3)nc12` the growth inhibition was 77% (active). For `CC(=O)SCCC[Si](C)(C)CCCSC(C)=O`, the growth inhibition was -2% (inactive). In the case of `O=C(O)C1CCCCC1c1c2ccc(=O)c(O)c-2oc2c(O)c(O)ccc12` (centres undefined), the growth inhibition was -3% (inactive). For `Cc1ccc(NN(NC(=O)OC(C)C)C(=O)OC(C)C)cc1`, the growth inhibition was 16% (inactive). For `O=C1c2ccccc2C(=O)c2cc(CBr)ccc21`, the growth inhibition was 63% (inactive). For `Cc1c(C(Cc2ccccc2N(C)C(=O)/C=C\C(=O)O)c2c[nH]c3ccccc23)c2ccccc2n1C` (centres undefined), the growth inhibition was -9% (inactive). For `CC(C)/C(Cl)=N\OC(=O)Nc1ccc(F)cc1`, the growth inhibition was 33% (inactive). With `O=C1OC(=O)C2CCCC3CCCC1C32` (centres undefined) the growth inhibition was 31% (inactive). In the case of `CCOC(=O)C(NC(=O)c1ccccc1)(N1CCN(c2cc3c(cc2F)c(=O)c(C(=O)O)cn3C2CC2)CC1)C(F)(F)F` (centres undefined), the growth inhibition was -21% (inactive). With `COc1ccc(NC(=S)N/N=C(\c2ccccc2)c2ccccn2)cc1` the growth inhibition was 55% (inactive). In the case of `C=CCC1=C(C)C(OC(=O)/C=C/c2ccccc2)CC1=O` (centres undefined), the growth inhibition was 15% (inactive). In the case of `NNc1c(F)c(F)cc(F)c1F`, the growth inhibition was 7% (inactive). With `COP(=O)(OC)/C(=C\C1=CN(C(c2ccccc2)(c2ccccc2)c2ccccc2)CN1)NC=O` the growth inhibition was -22% (inactive). In the case of `COC(=O)c1cc(-c2ccc(C)cc2)[nH]c(=O)c1C#N`, the growth inhibition was 0% (inactive).
